# A selection: hits, their analogues and other compounds. The true share with any hit is near 15%.
# Gal4-VP16 FLuc: inhibits Gal4-VP16 luciferase reporter, ROR gamma counter-screen; Drosophila S2 Gal4-VP16 UAS-luciferase, luminescence, 20 h; Potency, µM (highest dose often 53.6 µM), without a hit: at the top dose activity, negative = inhibition, actives largely listed as inhibitors; 3.5% of 310,000 active;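 further: Gal4-VP16 expression switched on by copper sulfate through the metallothionein promoter; nearly all actives have a fitted effect of over 50% in size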
# TDP1 cell noCPT: qHTS for Inhibitors of human tyrosyl-DNA phosphodiesterase 1 (TDP1): qHTS in cells in absence of CPT | AID 686978, 2013 | 15% of 420,000 active | DT40 Tdp1-/- hTDP1 cells, no CPT, ATP luminescence, 48 h | Potency, µM (doses to about 46.2 µM), for inactives: at the highest dose activity change, negative = growth inhibition, most hits filed as inhibitors; further: nearly all actives have a fitted effect of over 55% in size
#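 Growth of hTDP1-complemented DT40 Tdp1-knockout cells is measured by ATP luminescence after at least 48 hr compound exposure at 37 °C, with DMSO substituting for the 20 nM CPT used in the parallel screen.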
# ELG1 DNA repair: inhibitors of ELG1-dependent DNA repair in HEK293T cells | HEK293T ELG1-luciferase reporter, luminescence, 16 h; DNA damage induced by 5-fluorouridine | Potency, µM (highest dose often 46.1 µM), inactives show at the highest dose activity change, negative = inhibition, usual class: inhibitors | 2.3% of 330,000 active | AID 504467; further: nearly all actives have a fitted effect of over 55% in size
#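 Step one: seed 2,000 cells per well. Step two: pin-transfer compound or DMSO alongside 5-fluorouridine. Step three: incubate 16 hr, 37 °C, 5% CO2. Step four: add ONE-Glo, wait 30 min, read luminescence.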
# RORgamma inh: ROR gamma (mouse) transcription inhibition; 5.4% of 310,000 active; Drosophila S2 Gal4-RORgamma UAS-luciferase reporter, 20 h; AID 2551; P51450; Potency, µM (series often up to 53.6 µM), without a hit: at the highest dose activity change, negative = inhibition, hits mostly inhibitors; further: nearly all actives have a fitted effect of over 60% in size
#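 A Gal4/UAS one-hybrid system in insect cells: metallothionein-promoter Gal4–ROR gamma fusion plus Photinus luciferase reporter. Copper sulfate 700 uM final, 20 hr ambient incubation, luminescent detection after 10 min with reagent.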
# DT40 TDP1 CPT: growth inhibition of DT40 Tdp1-/-;hTDP1 cells with camptothecin (screen for TDP1 inhibitors); chicken DT40 Tdp1-/-;hTDP1 cells + 20 nM CPT, ATP luminescence, 48 h; Potency, µM (series often up to 46.2 µM), without a hit: top-dose activity change, negative = growth inhibition, hits mostly inhibitors; 12% of 420,000 active; further: nearly all actives have a fitted effect of over 55% in size
#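 Cell growth measured by CellTiter-Glo luminescence after a minimum 48 h, 37 C compound exposure with 20 nM CPT in Tdp1-knockout DT40 cells stably expressing hTDP1, seeded 400/well; qHTS titration format.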
# ALOX12 inh: blocks human arachidonate 12S-lipoxygenase; purified 12hLO, xylenol orange hydroperoxide absorbance; Potency, µM (highest dose often 108 µM), for inactives: at the highest dose activity change, negative = inhibition, usual class: inhibitors; 1.1% of 580,000 active
# Target sequence (P18054 whole entry, looked up): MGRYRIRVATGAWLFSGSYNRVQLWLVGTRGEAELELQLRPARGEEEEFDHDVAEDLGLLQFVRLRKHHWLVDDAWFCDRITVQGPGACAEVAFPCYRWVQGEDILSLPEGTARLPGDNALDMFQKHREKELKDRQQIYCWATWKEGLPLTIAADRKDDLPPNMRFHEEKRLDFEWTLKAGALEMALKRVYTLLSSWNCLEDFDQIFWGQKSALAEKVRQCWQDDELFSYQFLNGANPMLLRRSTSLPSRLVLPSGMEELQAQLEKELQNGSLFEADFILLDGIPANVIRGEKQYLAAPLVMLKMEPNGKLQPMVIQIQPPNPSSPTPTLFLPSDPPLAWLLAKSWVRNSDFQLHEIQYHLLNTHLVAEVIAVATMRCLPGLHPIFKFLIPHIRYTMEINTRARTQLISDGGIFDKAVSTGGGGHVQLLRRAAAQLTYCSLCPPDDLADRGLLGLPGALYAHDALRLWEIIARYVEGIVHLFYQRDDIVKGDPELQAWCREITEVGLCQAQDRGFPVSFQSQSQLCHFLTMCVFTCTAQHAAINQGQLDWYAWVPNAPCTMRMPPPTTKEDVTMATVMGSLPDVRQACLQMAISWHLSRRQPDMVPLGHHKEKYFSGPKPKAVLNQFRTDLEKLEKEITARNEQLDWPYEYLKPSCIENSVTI
#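 Purified human 12hLO (150 nM final) in 25 mM Hepes, 0.01% Triton X-100, pH 7.0 was preincubated 15 min at room temperature with compound. Then 40 uM arachidonic acid was added, 30 min. Hydroperoxide was read by Fe-XO absorbance ratio 573/405 nm.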
# The depositor's hits bear a star; ? = inconclusive; nt = no result given; [ ] = remark or other dose. The call rests on the fitted dose curve; in most records, active means well fitted curve in the direction sought with a large enough effect; inconclusive means small, poorly fitted or top-dose-only effect, or another doubt; inactive means no such curve, though single readings can be large; an effect the other way counts as inactive or inconclusive. On the % scale 0 is the no-effect control and ±100 the full control effect; potency means the concentration at half of the fitted maximal effect.
SMILES,Gal4-VP16 FLuc,TDP1 cell noCPT,ELG1 DNA repair,RORgamma inh,DT40 TDP1 CPT,ALOX12 inh
Cc1ccc(CN2C(=O)C(CC(C)C)Nc3ncnc(N4CCN(c5ccccn5)CC4)c32)cc1 (centres undefined),nt,18µM*,?,nt,?,-30%
O=C(N/N=C/C1CC=CCC1)c1cc(Br)ccc1O (centres undefined),?,-20%,?,?,-4%,7%
CCC(=O)N1N=C(c2ccc(NS(=O)(=O)c3ccccc3)cc2)CC1c1ccco1 (centres undefined),nt,23µM*,?,nt,?,59%
O=C(c1c[nH]c(C(=O)C(Cl)(Cl)Cl)c1)c1ccc(F)cc1F,-20%,13µM*,0%,?,?,?
Cn1c(=O)c2[nH]c(-c3ccc(Cl)cc3Cl)nc2n(C)c1=O,nt,nt,nt,nt,nt,8%
CS(=O)(=O)c1ccc(-c2cc(NC=O)c3ncc(-c4ccc(F)cc4)n3c2)cc1,nt,23µM*,nt,nt,23µM*,0%
Cc1cccc(CNc2ncnc3ccc(-c4cccnc4)cc23)c1,-27%,18µM*,0%,-12%,12µM*,?
O=c1oc2c(-c3cccc(F)c3)cc(O)cc2s1,?,?,-5%,-37%,?,35µM*
COCCSc1ccccc1C(=O)Nc1ccc([N+](=O)[O-])cc1OC,-6%,23µM*,?,6%,?,-27%
COc1cccc(C(=O)N(C)CCCNC(=O)c2nc3ccccc3c(=O)[nH]2)c1,nt,nt,nt,nt,nt,-5%
CCc1nc2ccc(C(=O)Nc3cc(-c4ccccc4)ccc3OC)cn2c1N(C)Cc1ccc(Cl)cc1,nt,21µM*,nt,nt,18µM*,-3%
COc1ccccc1Nc1nc(NCCO)c2ccccc2n1,4%,nt,0%,8%,nt,nt
COCCNC(=O)[C@@H]1C[C@H](Oc2ccccc2)CN1C(=O)COc1ccccc1,nt,nt,nt,nt,nt,-6%
COc1ccc(CCNC(=O)c2nc(-c3cccs3)no2)cc1OC,1%,?,9.2µM*,?,?,-21%
O=S(=O)(c1ccc2c(c1)OCCO2)N1CCC(n2nnc3cc(C(F)(F)F)ccc32)CC1,0%,16µM*,?,-5%[10 µM],?,0%
O=[N+]([O-])c1cc(S(=O)(=O)Nc2ccc(Cl)cc2)ccc1N/N=C/c1ccccc1F,nt,nt,nt,nt,nt,36%
CCc1nc(C)c(C(=O)N2CCC(c3[nH]ncc3-c3ccccc3C)CC2)o1,nt,nt,nt,nt,nt,81%
CCCCCCN1C[C@@H](O)[C@H](n2cc(C3CC3)nn2)C[C@@H]1c1ccccc1,nt,16µM*,nt,nt,18µM*,?
CNc1oc(-c2cc(S(=O)(=O)N(C)c3ccccc3)c(C)o2)nc1C#N,nt,nt,nt,nt,nt,12%
Clc1ccc(-c2nnc3n2CCN(Cc2ccsc2)C3)cc1,nt,nt,nt,nt,nt,2%[6.33 µM]
CCC(=O)N1CCc2cc(S(=O)(=O)NCc3ccc(C)cc3)ccc21,nt,18µM*,nt,nt,23µM*,1%
CC(C)CCNC(=O)c1cc(Sc2ccc(F)cc2F)nc2ccccc12,nt,?,nt,nt,?,-18%
COc1ccc(C(O)(C2CCCCC2)C(CN2CCOCC2)c2ccccc2)cc1 (centres undefined),-14%,?,?,27%,26µM*,0%
CCCCCCn1c(=O)n2n(c1=O)[C@@H]1CN(S(=O)(=O)c3ccc(C)cc3)C[C@]1(O)[C@@H](OC(=O)NCc1ccc(OC)c(OC)c1)C2,nt,?,nt,nt,?,-6%
CC(C)(C)OC(=O)N1CCC(c2c(C(=O)N3CCC(c4ccccc4)C3)cnn2-c2cccc(Cl)c2)CC1 (centres undefined),nt,15µM*,nt,nt,18µM*,-19%
COc1ccc(OC)c(CNC(=O)c2ccc3nc(C(C)C)oc3c2)c1,nt,23µM*,nt,nt,?,5%
CC(C)C(=O)N1CCCN(C)c2ccccc21,nt,nt,nt,nt,nt,-5%
COc1cc(-c2nc(C3CC(=O)N(c4ccc(C)cc4)C3)no2)cc(OC)c1OC (centres undefined),nt,nt,nt,nt,nt,0%
